This passage reports max response, outcome and Potency results from PubChem BioAssay (NCATS).

Values joined by “and” are separate entries in the source; they are usually repeats but may differ in a detail not shown here. Equal values may be shown once. Records with an inconclusive call do not appear. Unmarked numbers belong to inactive results. Active and inactive are the calls of the source. Calls come from the whole dose curve; as a rule, active = well fitted inhibition curve with a large enough effect; inconclusive = small, poorly fitted or top-dose-only effect; inactive = flat fitted curve, though single readings scatter.

Assay [1] concerns CRL-7250. The experiment in a line: Cytotoxic Profiling of Annotated Libraries Using Quantitative High-Throughput Screening (AID 1296008). For max response: % is set by controls: 0 for no effect and ±100 for the full control effect. Note: potency is the fitted concentration of half-maximal effect. As to conditions: Five cell lines viability, CellTiter-Glo ATP luminescence, 48-72 h; max response: active compounds read low. The gist of the method: (§1)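 Cells exposed to compounds for 48 or 72 hr at 37 degrees Celsius. Viability read as ATP-coupled luminescence with CellTiter-Glo after 10 min at room temperature.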
In general terms: In ATP-based viability assays light output follows the ATP content of the culture.

Assay [2] deals with HEK293. The assay is described as above. As to conditions: Five cell lines viability, CellTiter-Glo ATP luminescence, 48-72 h; max response: active compounds read low. The gist of the method: as §1
Assay [3] deals with HaCat. The assay is described as above. As to conditions: Five cell lines viability, CellTiter-Glo ATP luminescence, 48-72 h; max response: active compounds read low. The gist of the method:
as §1

The test system of assay [4] is KB-3-1. Described as above. Particulars: Five cell lines viability, CellTiter-Glo ATP luminescence, 48-72 h; max response: active compounds read low. The gist of the method:
as §1

Assay [5] has as its system NIH3T3. The assay is described as above. Particulars: Five cell lines viability, CellTiter-Glo ATP luminescence, 48-72 h; max response: active compounds read low. The gist of the method:
as §1

Assay [6] has as its system TAB165. As to the kind of experiment: qHTS profiling for inhibitors of Plasmodium falciparum proliferation (AID 504749). Note: potency is the fitted concentration of half-maximal effect. As to conditions: P. falciparum in erythrocytes, SYBR Green DNA, 72 h; series mostly up to 28.7 µM. The gist of the method:
(§2)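 SYBR Green fluorescence (ex 485 nm, em 535 nm) reports parasite DNA after 72 h compound exposure of infected red cells at 0.3% parasitemia, 2.5% hematocrit; signal normalized to 0.29 uM artemisinin and vehicle wells.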

Assay [7] relates to W2. The description is as above. As to conditions: P. falciparum in erythrocytes, SYBR Green DNA, 72 h; series mostly up to 28.7 µM. The gist of the method: as §2
Assay [8] deals with CRL-7250. The experiment in a line: qHTS assay to identify novel small-molecules to repurpose for Merkel cell carcinoma treatment (AID 1296009). As to conditions: MCC and control cell lines, CellTiter-Glo viability, 72 h; at 44.8 µM (top of the series) unless noted. The gist of the method: (§3)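 CellTiter-Glo luminescence after 72 hr compound exposure at 37 degree celsius gave cell viability. Libraries NPC and MIPE were run as 8- and 11-point dose responses; RLUs normalized to DMSO (negative) and no-cell (cytotoxicity) controls.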
(In general: Quantitative high-throughput screening tests each substance at several concentrations.)

In assay [9] the test system is HEK293T. Described as above. As to conditions: MCC and control cell lines, CellTiter-Glo viability, 72 h; at 44.8 µM (top of the series) unless noted. The gist of the method: as §3
Assay [10] has as its system HACAT. The description is as above. Particulars: MCC and control cell lines, CellTiter-Glo viability, 72 h; at 44.8 µM (top of the series) unless noted. The gist of the method:
as §3
Note: nearly all actives have a fitted effect of over 60% in size.

With `c1ccc2c(CN3CCNCC3)cccc2c1`, the max response in [1] is -5.13%; in [2], -5.02%; in assay [3], 2.18%; in [5], 4.9%. For the same compound, the compound was called inactive in assay [4].

In the case of `Cc1cc(O)ccc1Cl`, the Potency entry in assay [6] and in assay [7] was “inactive” in each case. For the same compound, the outcome in assay [1], in [5] and in assay [8] was inactive. Moreover, the max response in [2] is 0.405%; in [3] it was 2.83%; in assay [4] it was -3.49%.

In the case of `C[C@]12CCC(=O)C(O)=C1CC[C@@H]1[C@H]3CCC(=O)[C@@]3(C)CC[C@@H]12`, the Potency result in assay [7] is “inactive”. Further, the max response is -0.395% in [1]; -10.2% in [2]; -3.05% in assay [3]; 3.15% in assay [4]; 4.69% in assay [5].

In the case of `Nc1ccc(Sc2ccc(N)cc2)cc1`, the max response in assay [1] is -36.8%; in [2], -4.95%; in assay [4], -8.88%; in [5] it was -12.3%.

For `C#CC1(O)CCC2C3CCC4=CC(=O)CCC4(C)C3CCC21C` (configuration not stated), the Potency result in assay [6] and in [7] was “inactive” in each case. Also, the max response in [1] was -20.8%; in assay [2], -10.4%; in [3], -0.0987%; in assay [4], -11.2%; in [5], 0.477%.

Take `S=C(SSC(=S)N1CCCCC1)N1CCCCC1`: the max response was -1.9% in assay [1] and -9.18% in assay [4]. The Potency in [2] is 0.944 µM (active).

As for `O=S(=O)(O)C(F)(F)C(F)(F)C(F)(F)C(F)(F)F`, the max response in assay [1] is -7.36%; in assay [3] it was 2.96%; in assay [4] it was -15.1%. Also, the result in assay [2] and in [5] was inactive. Further, in assay [9], the outcome was “inactive [at 92 µM]”.

On to `CC1=C(C(=O)O)N2C(=O)[C@@H](N)[C@H]2SC1`, for which the compound was called inactive in assay [1], in assay [2] and in assay [5]. In assay [3], the max response is 3.51%. Further, the outcome in assay [8] and in assay [9] was “inactive [at 17.4 µM]” each time.

`CC(C)(O)C=CC(=O)[C@](C)(O)[C@H]1[C@H](O)C[C@]2(C)[C@@H]3CC=C4[C@@H](C=C(O)C(=O)C4(C)C)[C@]3(C)C(=O)C[C@@]12C`: the Potency in [1] is 0.418 µM (active); in assay [2] it was 1.87 µM (active); in [4] it was 0.132 µM (active); in assay [5], 2.96 µM (active).

For the compound `OCCCBr`, the max response in assay [1] was -6.12%; in assay [3], -13%; in [4], -26.3%; in [5] it was -4.76%. Also, the outcome in assay [2] was inactive. For the same compound, the outcome in [9] is “inactive [at 92 µM]”.

As to `Cc1c(C(=O)c2cccc3ccccc23)c2cccc3c2n1[C@H](CN1CCOCC1)CO3`, the values for the Potency in [1], in [2] and in assay [4] were 20.9 µM (active), 18.7 µM (active) and 13.2 µM (active), respectively.

For the compound `CCCCCCCCCCCCCCCC[N+](C)(C)C`, the Potency in assay [7] was 6.75 µM (active); in assay [1] it was 6.68 µM (active); in assay [2] it was 5.96 µM (active); in assay [3], 2.11 µM (active); in assay [5] it was 21.1 µM (active).

Regarding `NC1CC1c1ccccc1` (configuration not stated), the max response was -3.17% in assay [1], -2.49% in [3], 5.36% in assay [4] and -3.94% in assay [5]. In addition, the outcome in [2] and in assay [9] was inactive.

In the case of `O=C(O)COc1ccccc1`, the Potency result in assay [6] and in assay [7] was “inactive” throughout. The max response in assay [1] was 4.33%; in assay [2], 2.38%; in assay [4] it was -13.1%; in assay [5], -0.908%. The result in assay [3] and in assay [10] was inactive.

For `CN[C@@H]1Cc2cccc3[nH]c(=O)n(c23)C1`, the max response in [1] was -16.3%; in [2], -16.4%; in assay [4], 9.87%; in [5] it was 3.1%.

For `COc1ccc2c(c1)[C@]13CCCCC1C(C2)N(C)CC3` (some centres not stated), the max response is 4.77% in [1], -2.03% in assay [3] and 9.18% in assay [4]. Besides, the result in assay [2], in [5] and in assay [9] was inactive.

Take `C=CC(=O)NCNC(=O)C=C`: the max response was -10.1% in [1], -16.1% in [3], 1.85% in [4] and -14.2% in [5]. The outcome in assay [2] was inactive. In addition, in assay [9], the outcome is “inactive [at 92 µM]”.

Turning to `C[C@]12CC[C@H]3[C@@H](CCC4=CC(=O)CC[C@@]43C)[C@H]1CC[C@H]2OC(=O)CCC1CCCC1`, the max response in [1] is 2.84%; in [3] it was 4.09%; in assay [4], 9.03%; in assay [5] it was 3.21%. Further, the call in assay [2] and in assay [9] was inactive.

Regarding `Fc1cc(Br)ccc1CBr`, the max response was -5.31% in assay [1] and -1.72% in assay [2]. Moreover, the compound was classed as inactive in assay [3], in assay [5] and in assay [10].

As to `C[C@]12CC[C@@H]3[C@@H](CCC4=CC(=O)CC[C@@H]43)[C@@H]1CC[C@@H]2OC(=O)CCc1ccccc1`, the max response was 1.37% in assay [1], -22.8% in [3] and -6.38% in [5]. Moreover, the outcome in [2] and in [9] was inactive.

For `O=C1C=CC[C@@H]2[C@H]3CCCN4CCC[C@@H](CN12)[C@@H]34`, the max response in assay [1] was -6.72% and -5.8%; in assay [3], -19.8% and -9.45%; in [4] it was 5.89%. Further, the outcome in assay [2], in assay [5] and in assay [9] was inactive.

As for `O=C(O)COc1nc(Cl)c(Cl)cc1Cl`, the max response in [1] was -6.6%; in [2] it was -3.5%; in assay [4] it was -16.3%; in [5] it was -4.26%.

As for `C[C@@H]1CC[C@@]2(OC1)O[C@H]1C[C@H]3[C@@H]4CC=C5C[C@@H](O[C@@H]6O[C@H](CO)[C@@H](O[C@@H]7O[C@@H](C)[C@H](O)[C@@H](O)[C@@H]7O)[C@H](O)[C@@H]6O[C@@H]6O[C@@H](C)[C@H](O)[C@@H](O)[C@@H]6O)CC[C@]5(C)[C@@H]4CC[C@]3(C)[C@@H]1[C@H]2C`, the Potency was 9.35 µM (active) in assay [1], 3.72 µM (active) in assay [2], 8.33 µM (active) in assay [4] and 13.2 µM (active) in assay [5].

Turning to `CCC(=O)O[C@@H]1C=C2CCC3C(CCC4(C)C3CC[C@@H]4OC(=O)CC)C2CC1` (some centres not stated), the max response in assay [1] was -3.72%; in assay [2], 2.37%; in [3], -20.7%. Moreover, the call in assay [5] was inactive.
